# Bioassay records from PubChem BioAssay.
# PI4K2A block = qHTS for small molecular inhibitors of PI4K2A; Phosphatidylinositol 4-kinase type 2-alpha (Homo sapiens), Q9BTU6; purified PI4K2A, ADP-Glo luminescence, 1 h; active compounds read low; activity change, negative = inhibition, % at 76.9 µM; 0.13% of 420,000 active; in the data active means activity change below about -50%; inconclusive means mostly about -30% to -49%;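 further: -100% = wells without enzyme as full effect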
#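 In this quantitative HTS, ADP production by PI4K2A was quantified luminescently after 1 h at ambient temperature; 100 microM adenosine served as plate-quality control.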
# POLI inh = qHTS for Inhibitors of Polymerase Iota; Potency, µM (doses to about 115 µM), for the others: top-dose activity, negative = inhibition, actives largely listed as inhibitors; 1% of 390,000 active; Pol iota fluorescent replication assay, 10 min; further: potency means the concentration at half of the fitted maximal effect
#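 Fluorescent replication assay read twice, at 0 min and 10 min after adding 50 nM (final) substrate. Enzyme (10 nM) and compounds were first incubated 15 min at room temperature; enzyme-free buffer wells were negative controls.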
# Pol beta inh = qHTS Assay for Inhibitors of DNA Polymerase Beta; 1.3% of 340,000 active; Potency, µM (highest dose often 114 µM), without a hit: at the top dose activity change, negative = inhibition, actives largely listed as inhibitors; Pol beta primer extension/strand displacement, fluorescence kinetic; further: potency means the concentration at half of the fitted maximal effect; on the % scale 0 is the no-effect control and ±100 the full control effect
#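 Curves were derived by four-parameter Hill fits of normalized qHTS data. The kinetic fluorescent primer-extension read was taken at 0 and 10 min after 50 nM substrate, following a 15 min room-temperature preincubation of 10 nM enzyme with compounds.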
# POLK inh = qHTS for Inhibitors of Polymerase Kappa | DNA polymerase kappa (Homo sapiens), Q9UBT6 | purified Pol kappa, fluorescent DNA synthesis assay, 10 min | Potency, µM (top dose mostly 107 µM), inactives show at the top dose activity, negative = inhibition, hits mostly inhibitors | 0.53% of 400,000 active | AID 588579, 2011; further: potency means the concentration at half of the fitted maximal effect; on the % scale 0 is the no-effect control and ±100 the full control effect
# Target sequence (Q9UBT6 whole entry, looked up): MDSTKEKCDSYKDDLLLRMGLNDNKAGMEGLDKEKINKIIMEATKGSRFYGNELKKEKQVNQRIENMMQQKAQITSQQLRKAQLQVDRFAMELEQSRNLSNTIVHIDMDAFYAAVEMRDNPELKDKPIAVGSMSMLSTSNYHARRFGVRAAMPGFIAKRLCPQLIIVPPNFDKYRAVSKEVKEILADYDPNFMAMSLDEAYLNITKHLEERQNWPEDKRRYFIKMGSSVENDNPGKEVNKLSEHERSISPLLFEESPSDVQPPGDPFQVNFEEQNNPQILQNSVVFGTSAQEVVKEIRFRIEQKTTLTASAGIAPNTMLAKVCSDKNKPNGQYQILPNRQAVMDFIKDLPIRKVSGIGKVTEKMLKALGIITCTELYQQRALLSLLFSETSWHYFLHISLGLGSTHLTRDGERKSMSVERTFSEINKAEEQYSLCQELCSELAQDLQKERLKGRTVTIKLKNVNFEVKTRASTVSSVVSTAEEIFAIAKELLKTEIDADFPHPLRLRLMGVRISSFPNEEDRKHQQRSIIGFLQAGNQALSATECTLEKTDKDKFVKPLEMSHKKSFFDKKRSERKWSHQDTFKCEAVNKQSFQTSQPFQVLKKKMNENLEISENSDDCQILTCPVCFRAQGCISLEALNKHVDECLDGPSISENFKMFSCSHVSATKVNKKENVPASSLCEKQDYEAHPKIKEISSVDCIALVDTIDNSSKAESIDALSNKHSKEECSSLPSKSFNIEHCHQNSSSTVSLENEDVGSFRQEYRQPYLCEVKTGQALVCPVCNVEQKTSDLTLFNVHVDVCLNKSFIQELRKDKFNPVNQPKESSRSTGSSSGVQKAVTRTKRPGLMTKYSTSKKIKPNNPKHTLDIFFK
#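 Activity was followed as the change in fluorescence between reads at 0 and 10 min after starting the reaction with 50 nM substrate. Beforehand, 10 nM polymerase had been preincubated with compound for 15 min at room temperature.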
# POLH inh = qHTS for Inhibitors of Polymerase Eta; DNA polymerase eta (Homo sapiens), Q9Y253; recombinant Pol eta, fluorescent DNA replication assay; Potency, µM (top dose mostly 114 µM), for inactives: at the highest dose activity change, negative = inhibition, hits mostly inhibitors; 1.2% of 390,000 active; further: potency means the concentration at half of the fitted maximal effect; on the % scale 0 is the no-effect control and ±100 the full control effect
#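 Pol eta at 10 nM preincubated with compounds 15 min at room temperature; reaction started with fluorescent substrate (50 nM final) and read kinetically at 0 and 10 min.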
# PI5P4K alpha inh = qHTS for Inhibitors of phosphatidylinositol 5-phosphate 4-kinase (PI5P4K). 1.2% of 330,000 active. AID 652105, 2013. Phosphatidylinositol 5-phosphate 4-kinase type-2 alpha (Homo sapiens), P48426. max response, %. PI5P4Kalpha enzyme, ADP-Glo luminescence, 60 min; active compounds read low; active means max response of -50% or lower; inconclusive means between -30% and -50%; inactive means -30% or higher; further: value at the top dose of about 77 µM; on the % scale 0 is the no-effect control and ±100 the full control effect
#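 Reactions run in 0.038 M HEPES pH 7.4, 0.28 mM EGTA, 0.1% CHAPS and 5% DMSO, with PI5P4Kalpha, substrate, compound and 5 microM ATP final, one hour at room temperature. Readout is ADP-Glo luminescence.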
# Active calls of the source: *; ? = inconclusive; . = no result given; ! = a repeat was not active; [ ] = remark or other dose. Sampled rows, rich in hits. Any-hit rate of the full collection: about 2.8%. Unless noted, the call rests on the fitted dose curve; in most records, active means well fitted inhibition curve with a large enough effect; inconclusive means small, poorly fitted or top-dose-only effect, or another doubt; inactive means no such curve, though single readings can be large or run the other way.
SMILES,PI4K2A block,POLI inh,Pol beta inh,POLK inh,POLH inh,PI5P4K alpha inh
CC(=O)c1ccc(N2CCN(C(=O)C3CCN(S(=O)(=O)c4cccc5nonc45)CC3)CC2)cc1,1.1,27.4%,27.7%,-3.7%[60.1 µM],-21.4%,.
CSc1nc(NCc2ccco2)c2sc3nc(C(C)C)c4c(c3c2n1)CC(C)(C)OC4,-4.5,-3.7%,15.4%,-16.5%,-14.4%,-1.0
Cc1ccc(C)c(NC(=O)c2nc(S(=O)(=O)Cc3ccc(F)cc3)ncc2Cl)c1,5.1,?,31.6µM*,-5.7%,89.1µM*,.
CC1(C)CC(=O)C2=C(C1)OC(N)=C(C#N)C2c1ccc[nH]1 (stereo not drawn),-22.3,28.2µM*,20µM*,79.4µM*,-14.8%,-16.3
CCOC(=O)N1CCN(/[N+]([O-])=N/Oc2ccc(C(F)(F)F)cc2[N+](=O)[O-])CC1,.,12.0%,.,3.1%,.,.
CCCOc1ccc(NC(=O)CC2C(=O)N(c3ccc(C)cc3)C(=O)N2C2CCCC2)cc1 (stereo not drawn),-3.0,5.5%,?,-4.7%,-22.6%,.
COc1ccc(C(=O)Nc2ccc(OC)c([N+](=O)[O-])c2)cc1Br,-4.3,-47.7%,20µM*,-15.2%,?,1.5
Cc1cccc(OCC(=O)Nc2ccc(C(=O)Nc3ccccc3C(=O)O)cc2)c1,1.3,.,.,.,-16.2%,-52.4*
Clc1ccc(-c2csc(N/N=C/c3cccnc3)n2)c(Cl)c1,-4.5,111.3%,79.4µM*,-24.6%,-17.9%,3.9
CCC(Cc1ccccc1)NC(=O)c1ccc2nc(N3CCC(C)CC3)sc2c1 (stereo not drawn),1.0,22.3%,-1.4%,3.2%,-19.7%,.
O=C(OCc1nnc(-c2ccc([N+](=O)[O-])cc2)o1)C1CC(=O)N(CCc2ccccc2)C1 (stereo not drawn),-12.8,79.4µM*,.,-14.2%,?,?
Cc1ccc2oc(-c3ccc(NC(=O)COc4ccccc4)cc3O)nc2c1,.,89.1µM*,.,-8.0%,.,.
Cc1ccccc1Nc1cc(C(=O)NCCCN2CCN(c3cccc(Cl)c3)CC2)c2ccccc2n1,-5.0,-6.6%,-9.6%,-27.3%[60.1 µM],-22.0%,.
CCn1c(SCC(=O)c2ccc(-c3ccccc3)cc2)nnc1-c1ccc(C(C)(C)C)cc1,7.2,.,.,.,.,.
CC1CC2=C(NC(=S)NC2c2ccc(F)cc2)/C(=C/c2ccc(F)cc2)C1 (stereo not drawn),-1.8,79.4µM*,30.0%,-8.2%,-16.9%,.
COc1ccc2c(c1C(=O)/C=C/c1ccccc1)OC(C)(C)C=C2,0.5,.,.,.,.,.
CCCCNS(=O)(=O)c1ccc2nc(-c3cccnc3)cc(C(=O)NCCCOC)c2c1,-23.9,46.9%,0.7%,-11.1%,0.6%,-1.3
Cn1c(=O)[nH]c(=O)c2c1nc1n2CCN1c1ccccc1,-3.1,79.4µM*,7.5%,?,-2.3%,.
Cn1ccc(C(=O)Nc2sc3c(c2C#N)CCC3)n1,3.8,?,-26.4%,-29.7%,79.4µM*,-7.9
CCC(CO)Oc1cc(NC(=O)c2ccc(N)cc2)c2ncn(C(C)C)c2c1 (stereo not drawn),-8.5,?,.,3.3%,89.1µM*,-6.3
Cc1cccc(N2CCN(C(=O)c3noc4c3COc3ccc(C)cc3-4)CC2C)c1 (stereo not drawn),-4.4,50.1µM*!,2.3%,?,-13.1%,3.2
CC(=O)OCON[N+]([O-])=NC(C)C,.,24.3%,.,-11.3%,.,.
C/C(=N/NC(=O)CNC(=O)c1ccccc1F)c1ccc2c(c1)CCCC2,-2.3,69.4%,-1.1%,-6.8%,-3.2%,-66.8*
Cc1ccc(C)c(NC(=O)Cn2nnc(-c3ccncc3)n2)c1,-3.7,.,.,.,.,.
CC(=O)NS(=O)(=O)c1ccc(NC(=O)c2cc3c(=O)n4ccccc4nc3s2)cc1,-7.8,35.5µM*,79.4µM*,?,39.8µM*,-18.7
SMILES,PI4K2A block,POLI inh,Pol beta inh,POLK inh,POLH inh,PI5P4K alpha inh
COc1ccc2cc(C(=O)N/N=C/c3cc(OC)c(OC)c(OC)c3)[nH]c2c1,-7.7,?,10µM*,-52.7%,?,-10.4
O=C1c2ccccc2C(=O)C1c1ccccn1,-9.7,23.7%,-1.4%,4.1%,?,5.7
COC(=O)CCCC1=CC2=CC(=O)C(C)(OC(=O)c3cccs3)C(=O)C2=CN1CCCCO (stereo not drawn),-11.4,22.4µM*,12.7%,-7.3%,-12.8%,1.3
Cc1[nH][nH]c(=O)c1N=Nc1ccc(Cl)cc1,-7.1,17.1%,17.0%,-0.7%,-16.9%,-3.0
O=c1c2c(n3nnnc3n1Cc1ccc(Cl)cc1)-c1ccccc1CC21CCCC1,-3.5,.,.,.,.,.
CCC12CN3CC(CC)(CN(C1)C3c1c[nH]c3ccccc13)C2=O (stereo not drawn),4.0,-7.3%,0.5%,-0.5%[60.1 µM],-14.4%,.
COc1cc(/C=N/NC(=O)CC#N)cc(Br)c1O,-0.6,44.7µM*,6.2%,-16.0%,-27.5%,?
O=c1ccc2cc(S(=O)(=O)NCc3ccc(Cl)cc3)ccc2[nH]1,1.0,?,11.2µM*,?,2.6%,.
O=C(NN=Cc1ccc(O)c(O)c1)c1ccccc1,-3.6,.,.,.,.,-27.7
COc1cccc(NC(=O)COC(=O)c2ccc(S(=O)(=O)NCc3ccco3)cc2)c1,-6.0,?,?,?,8.91µM*,-6.7
Cc1nc2cnc(Oc3ccccc3)nc2n(Cc2cccs2)c1=O,.,.,.,-0.6%[60.1 µM],.,.
Cc1cccc(CN(CC(=O)N/N=C/c2ccco2)S(=O)(=O)c2ccc(Cl)cc2)c1,-0.7,?,?,-31.5%,28.2µM*,-22.7
COc1ccc(F)cc1-c1cc(NC=O)c2ncc(-c3cccc(C(=O)N(C)C)c3)n2c1,-11.9,.,.,.,.,-51.4*
Cc1ccc2c(c1)Oc1ccc(NC(=O)CCl)cc1C(=O)N2,-4.4,-25.2%,13.6%,0.5%,79.4µM*,6.8
Cn1cc(S(=O)(=O)N2CCCC2)cc1C(=O)Nc1cccc(C(F)(F)F)c1,-4.1,30.5%,34.6%,1.1%,-1.7%,2.6
O=C1/C(=C/c2ccsc2)CC/C1=C\c1cccs1,-4.2,.,.,-2.5%[60.1 µM],.,.
Cc1cc(=O)[nH]c2cc(O)ccc12,0.5,9.3%,1.7%,-8.3%,2.0%,.
Cc1ccccc1-c1ccc2ncnc(NCc3cccs3)c2c1,.,.,.,22.4µM*,.,.
Cc1c(NC(=O)C(C)OC(=O)c2c3c(nc4ccccc24)CCC3)c(=O)n(-c2ccccc2)n1C (stereo not drawn),-2.4,31.6µM*,?,-24.2%,50.1µM*,?
O=C1CSc2ccc(C(=O)N3CCCC(C(=O)N4CCN(c5ccc(F)cc5)CC4)C3)cc2N1 (stereo not drawn),0.5,.,.,.,.,.
O=C1C(=Cc2ccc(Br)o2)C(=O)c2ccccc21,-9.8,1.12µM*,1.41µM*,?,0.794µM*,-85.5*
